High-throughput results as filed in PubChem BioAssay.
TDP1 cell noCPT = qHTS for Inhibitors of human tyrosyl-DNA phosphodiesterase 1 (TDP1): qHTS in cells in absence of CPT | AID 686978, 2013 | Potency, µM (series often up to 46.2 µM), for the others: at the top dose activity change, negative = growth inhibition, actives largely listed as inhibitors | DT40 Tdp1-/- hTDP1 cells, no CPT, ATP luminescence, 48 h | actives 15% (n = 420,000); further: potency means the concentration at half of the fitted maximal effect; nearly all actives have a fitted effect of over 55% in size
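DT40 Tdp1-/-;hTDP1 cells, no CPT (DMSO vehicle only), 400 cells/well; compounds pin-transferred; ≥48 hr, 37 °C; CellTiter-Glo 30 min RT dark, luminescence read.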
TDP1 inh = TDP1 (human) enzyme inhibition. Q9NUW8. recombinant TDP1, AlphaScreen DNA substrate cleavage. Potency, µM (series often up to 130 µM), for the others: at the highest dose activity change, negative = inhibition, actives largely listed as inhibitors. actives 0.28% (n = 350,000). AID 485290; further: potency means the concentration at half of the fitted maximal effect; nearly all actives have a fitted effect of over 40% in size
Target sequence (Q9NUW8 whole entry, looked up): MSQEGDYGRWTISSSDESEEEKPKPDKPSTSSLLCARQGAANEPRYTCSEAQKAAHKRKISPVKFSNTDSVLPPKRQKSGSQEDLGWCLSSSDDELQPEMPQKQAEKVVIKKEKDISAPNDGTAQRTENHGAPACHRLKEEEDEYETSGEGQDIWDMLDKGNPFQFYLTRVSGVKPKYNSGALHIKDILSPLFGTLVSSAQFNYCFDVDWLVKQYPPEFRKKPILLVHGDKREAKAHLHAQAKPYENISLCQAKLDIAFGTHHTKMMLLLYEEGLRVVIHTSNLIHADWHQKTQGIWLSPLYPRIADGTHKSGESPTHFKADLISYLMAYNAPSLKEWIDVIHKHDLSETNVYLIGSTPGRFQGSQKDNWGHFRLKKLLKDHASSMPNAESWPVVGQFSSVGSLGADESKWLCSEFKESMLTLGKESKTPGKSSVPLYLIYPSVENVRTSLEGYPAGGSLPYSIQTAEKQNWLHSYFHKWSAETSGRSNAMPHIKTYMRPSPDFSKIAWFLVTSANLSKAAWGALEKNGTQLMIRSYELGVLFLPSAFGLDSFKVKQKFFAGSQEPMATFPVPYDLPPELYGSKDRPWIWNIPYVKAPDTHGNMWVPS
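AlphaScreen read-out: signal falls as enzyme removes the 3' tyrosine-FITC from a 5'-biotinylated DNA oligo (15 nM, 5 min, RT). Enzyme was E. coli-made recombinant Tdp1 at 1 nM, exposed to compound for 15 min beforehand; beads 10 ug/ml, 10 min.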
DT40 TDP1 CPT = growth inhibition of DT40 Tdp1-/-;hTDP1 cells with camptothecin (screen for TDP1 inhibitors); actives 12% (n = 420,000); Potency, µM (highest dose often 46.2 µM), inactives show at the top dose activity change, negative = growth inhibition, hits mostly inhibitors; chicken DT40 Tdp1-/-;hTDP1 cells + 20 nM CPT, ATP luminescence, 48 h; further: potency means the concentration at half of the fitted maximal effect; nearly all actives have a fitted effect of over 55% in size
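Chicken DT40 Tdp1-/- cells stably complemented with human TDP1 were seeded at 400 cells/well in medium containing 20 nM camptothecin, exposed to pin-transferred compounds, and grown at 37 °C for at least 48 hr. Viability was read as ATP luminescence.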
IL1B secr inh = blocks inflammasome-driven IL-1 beta release; activity change, % at 57.5 µM; THP-1 LPS/ATP IL-1B secretion, AlphaLISA, 16 h; hits give low values; actives 4.7% (n = 360,000); in the data active means activity change below about -50%; inconclusive means mostly about -30% to -49%
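THP-1 cells pretreated 1 hr with compounds (up to 57.5 uM final), then stimulated with LPS (250 ng/mL final) plus ATP (1.25 mM final); secreted IL-1B measured by AlphaLISA after 16 hr, decreased signal indicating inhibition.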
Six1-Eya2 blk = inhibitors of human Six1/Eya2 interaction. AlphaScreen GST-Six1/His-Eya2 binding, biochemical; hits give low values. activity change, % (test concentration not listed). actives 0.56% (n = 360,000). AID 651725; in the data active means activity change below about -65%; inconclusive means mostly about -30% to -63%
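Compounds are tested against tagged Six1 and Eya2 proteins bridged by glutathione donor and nickel acceptor beads; after a one-hour incubation at 37 °C without light, AlphaScreen emission is recorded.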
CtBP-E1A inh = inhibitors of CtBP/E1A interaction | AlphaScreen GST-E1A/His-CtBP binding, 1536-well; hits give low values | AID 651724 | activity change, % (no concentration beside the values) | actives 0.49% (n = 340,000); in the data active means activity change below about -65%; inconclusive means mostly about -30% to -63%
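GST-E1A and His-tagged CtBP (125 nM each as 5X stock) were preincubated with pin-transferred compound for 2 h at 37 °C in the dark, then glutathione donor and nickel acceptor beads were added for 1 h before AlphaScreen reading.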
Starred values were filed as active, the others as inactive; ? = inconclusive; . = no result given; [ ] = remark or other dose. A selection: hits, their analogues and other compounds. The true share with any hit is near 18%. Unless noted, the call rests on the fitted dose curve; in most records, active means well fitted curve in the direction sought with a large enough effect; inconclusive means small, poorly fitted or top-dose-only effect, or another doubt; inactive means no such curve, though single readings can be large; an effect the other way counts as inactive or inconclusive. On the % scale 0 is the no-effect control and ±100 the full control effect.

SMILES	TDP1 cell noCPT	TDP1 inh	DT40 TDP1 CPT	IL1B secr inh	Six1-Eya2 blk	CtBP-E1A inh
CC1(C)CC(=O)C2=C(C1)N(c1cccnc1)C(N)=C(C#N)C2c1cccs1 (centres undefined)	-2%	-3%	5%	0	0	-4
Cc1ccc(NC(=O)CSc2nc3ccccc3n2CC(=O)N(C)C2CCCCC2)cc1C	18µM*	9%	?	.	.	.
CC(C)(C)OC(=O)N1CCC(C(=O)O)CC1	0%	0%	3%	-9	4	-1
O=C(NCCNc1ccnc2cc(Cl)ccc12)c1ccccc1F	4.1µM*	.	6.5µM*	-14	-1	.
CCc1nn(CC(=O)N2CCN(c3cccc(Cl)c3)CC2)c(=O)c2cc3sccc3n12	-6%	-3%	-4%	.	.	.
CCCN(CC(=O)Nc1ccc(NC(C)=O)cc1)CC(=O)Nc1ccc(F)c(F)c1F	?	1%	-24%	12	2	6
O=[N+]([O-])c1cccc2c(Cl)ccnc12	?	8%	?	-4	-4	-23
CCCCCCn1c(COc2ccccc2F)nnc1SCC(=O)N1c2ccccc2NC(=O)C1(C)C	16µM*	7%	23µM*	-57*	-8	-5
CN(C)c1ccc(-c2nc(N(C)Cc3ccco3)c3ccccc3n2)cc1	16µM*	13%	29µM*	.	.	.
Cc1ccccc1-c1ncc(CN2CCN(C3CCCCC3)C(CCO)C2)cn1 (centres undefined)	10%	4%	7%	3	4	.
S=C(NCCN1CCOCC1)N/N=C/c1cccs1	4.1µM*	.	18µM*	-4	-1	.
CCN1CCN(c2cc(C)c3cc(NC(=O)/C=C/c4ccc(OCCC(C)C)cc4)ccc3n2)CC1	4.1µM*	6%	4.6µM*	.	.	.
O=C(Nc1ccc(F)cc1)Nc1ccc(N2CCOCC2)c2nonc12	?	4%	-16%	?	-9	-17
COC(=O)c1ccc(NC(=O)c2ccc(NC(=O)c3ccco3)cc2)cc1	-15%	2%	-28%	92	2	7
CN(C)Cc1c(O)c(Cl)cc2c3c(c(=O)oc12)CCCC3	15µM*	-1%	?	21	1	-2
COc1cc(-c2nc(-c3cccc(C)c3)no2)cc(OC)c1OC	23µM*	0%[56.1 µM]	18µM*	-20	11	18
COc1ccc2cc1Oc1ccc(cc1)CC1c3c(cc(OC)c4c3Oc3cc5c(cc3O4)CCNC5C2)CCN1C (centres undefined)	1.6µM*	.	2.9µM*	-11	?	-11
CCOC(=O)c1ccc(-c2c(-c3ccc(OC)cc3)oc(=O)c3cc(OC)c(OC)cc23)cc1F	10µM*	0%	21µM*	15	4	9
CCOC(=O)c1cc(-c2ccc(F)cc2)n(CC(=O)NCc2ccc(OC)cc2)c1C	?	3%	?	.	.	.
C/C(=N\N=C1/SC(CC(=O)O)C(=O)N1c1ccccc1)c1ccc(C)cc1 (centres undefined)	14%	.	-15%	27	1	3
N#Cc1ccc(C(=O)Nc2nnc(-c3cccs3)o2)cc1	7.3µM*	.	5.2µM*	34	-12	-1
O=C(c1ccccc1)c1ccc(OCC(=O)N2CCOCC2)cc1	8%	5%	0%	15	7	11
CC(Nc1nc(=S)nc(Nc2ccc(F)cc2)[nH]1)c1ccccc1 (centres undefined)	?	.	21µM*	16	-2	.
CCC1CCCCN1CCCNC(=O)CSc1nc2nc(C)c(Cc3ccccc3)c(C)n2n1 (centres undefined)	-14%	4%[0.0935 µM]	0%	-67*	-6	0
Cn1c(=O)c2[nH]c(CCCCCCCc3nc4ccccc4[nH]3)nc2n(C)c1=O	13µM*	.	23µM*	-19	-19	-7
SMILES	TDP1 cell noCPT	TDP1 inh	DT40 TDP1 CPT	IL1B secr inh	Six1-Eya2 blk	CtBP-E1A inh
CCc1nnc(NC(=O)c2ccc(OC)c(S(=O)(=O)N3CCCC3)c2)s1	-1%	2%	-13%	20	-3	-14
Cc1ccccc1-c1nc(N(C)C)c2ccccc2n1	-18%	.	-26%	.	.	.
CCCNC(=S)N1CCN(c2nc(-c3cccc(OC)c3)cs2)CC1	?	.	?	-59*	-20	-2
CCOP(=O)(OCC)C(NC(=O)NS(=O)(=O)c1ccc(C)cc1)c1ccccc1 (centres undefined)	-14%	8%	-5%	-11	1	13
CCOC(=O)C1=CCN(S(=O)(=O)c2ccccc2C)C1c1ccc(Br)cc1 (centres undefined)	?	.	?	-19	10	11
CCCCNC(=O)C[C@@H]1C[C@@]2(C(=O)OC)CC(C)(C)CC=C2N(Cc2ccc3c(c2)OCO3)C1=O	?	.	16µM*	-16	-6	-10
O=C(NCCc1c[nH]c2ccccc12)C(=O)NCC1OCCN1S(=O)(=O)c1cc(F)ccc1F (centres undefined)	?	3%	?	-3	-18	.
COc1ccc(-c2nc(CN3CCC(C(=O)NC4CCCC4)CC3)c(C)o2)cc1OC	0%	3%	-5%	36	5	3
COc1ccc(N2CCN(c3nc4ccccc4nc3NS(=O)(=O)c3ccccc3)CC2)cc1	-27%	10%	5%	6	-13	-26
CCOc1ccc2ncc(S(=O)(=O)c3ccccc3)c(N3CCC4(CC3)OCCO4)c2c1	.	0%	.	.	.	.
CCCc1cc(C(=O)N(C2CCCCC2)C2CCCCC2)no1	29µM*	2%	?	54	12	14
O=C1CC(c2ccc(F)cc2)CC2=C1C(c1ccc([N+](=O)[O-])o1)Nc1ccccc1N2 (centres undefined)	16µM*	2%	?	-74*	8	-3
O=C(COc1ccccc1)NC(=S)Nc1cccc2c(O)cccc12	26µM*	.	?	65	-15	-15
O=[N+]([O-])c1cc(Br)c(Nc2ccccc2)c([N+](=O)[O-])c1	0.92µM*	.	0.82µM*	-98*	-4	.
